The text below walks through data of PubChem BioAssay (NCATS).

Values without a mark were called inactive. Activity calls are given as the source filed them. Calls come from the whole dose curve; as a rule, active = well fitted curve in the direction sought with a large enough effect (not every such curve was filed as active); inconclusive = small, poorly fitted or top-dose-only effect, or effect the other way, or another doubt; inactive = no such curve, though single readings can be large or run the other way.

The assay deals with Pyruvate kinase PKM (Homo sapiens) (UniProt P14618). Kind of assay: qHTS Assay for Activators of Human Muscle Pyruvate Kinase (AID 954).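 Note: 0% = uninhibited enzyme and -100% = no enzyme or full thiadiazolimine inhibition.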 The conditions noted are these: purified human muscle pyruvate kinase, luciferase-coupled luminescence, 1 h; series mostly up to 57.5 µM; activity change, negative = inhibition: at the top concentration. The essentials: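 PKM2, human, >95% pure, 0.1 nM; PEP 0.5 mM (Km), ADP 0.1 mM; 50 mM imidazole pH 7.2, 50 mM KCl, 0.01% Tween 20, 0.05% BSA; 1 h RT; luciferase luminescence readout.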
Sequence of Pyruvate kinase PKM (Homo sapiens) (P14618 whole entry, looked up): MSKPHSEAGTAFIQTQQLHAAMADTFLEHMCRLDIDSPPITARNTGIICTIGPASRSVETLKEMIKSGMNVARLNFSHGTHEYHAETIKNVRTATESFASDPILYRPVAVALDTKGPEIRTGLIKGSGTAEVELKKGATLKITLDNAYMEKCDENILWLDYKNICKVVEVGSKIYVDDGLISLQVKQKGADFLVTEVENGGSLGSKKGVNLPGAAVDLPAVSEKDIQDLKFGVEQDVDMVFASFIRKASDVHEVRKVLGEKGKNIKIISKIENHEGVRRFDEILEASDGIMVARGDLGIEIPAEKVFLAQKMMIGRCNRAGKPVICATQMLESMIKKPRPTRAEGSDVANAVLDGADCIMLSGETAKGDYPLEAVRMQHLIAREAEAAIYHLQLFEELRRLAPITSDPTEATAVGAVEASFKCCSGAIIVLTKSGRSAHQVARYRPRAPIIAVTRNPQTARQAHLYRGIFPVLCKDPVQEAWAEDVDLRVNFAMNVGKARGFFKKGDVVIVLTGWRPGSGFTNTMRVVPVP
In general terms: In qHTS, concentration-response curves come from the screen itself.
For `C[C@@H]1[C@@H]2Cc3ccc(O)cc3[C@@]1(C)CCN2CC1CC1`, the “activity change, negative = inhibition” value was -12%.
The same measure, in the same setting: in the case of `C[N+](C)(C)CC#CCN1CCCC1=O` it was -24.4%; in that of `NC(N)=NOCC[C@H](N)C(=O)O`, 0.653%; in that of `CCCn1c(C)c(C(=O)c2ccc3ccccc3c2)c2ccccc21`, 1.75%.
Still for that read-out and setting: in the case of `N[C@@H](Cn1oc(=O)[nH]c1=O)C(=O)O` it was -0.278%; in that of `COc1ccc2[nH]c3c(c2c1)CCNC3`, -8.72%; in that of `CCCN(CCC)CCc1ccc(O)c(O)c1`, -1.15%.
In the case of `CCCN(CCC)CCc1c[nH]c2ccc(C(N)=O)cc12`, the “activity change, negative = inhibition” value is -3.79%.
On the same count and under the same terms, in the case of `CC(C)(C)c1cc(C=C(C#N)C#N)cc(C(C)(C)C)c1O` it was -27.7%; in that of `Cc1[nH]c2ccc(O)cc2c1CCN`, -11.8%.
Regarding `CCCN1CCc2cc(O)cc3c2[C@H]1Cc1ccc(O)c(O)c1-3`, the “activity change, negative = inhibition” value is 22.4%.
Take `N#CCCN`: the “activity change, negative = inhibition” value is -6.61%.
Still for that read-out and setting: in the case of `Clc1ccc(N2C[C@H]3CC[C@@H](C2)N3)nn1` it was -8.96%; in that of `C[N+](C)(C)CC#CCOC(=O)Nc1cccc(Cl)c1`, -2.68%.
On the same count and under the same terms, in the case of `CC(C)NP(=O)(NC(C)C)OP(=O)(NC(C)C)NC(C)C` it was -19.7%; in that of `CC(=O)NBr`, -1.59%.
The same measure, in the same setting: under `Clc1cc(I)cc(Cl)c1NC1=NCCN1` stands -5.51%; under `C[N+]1(C)CCN(c2ccccc2)CC1`, -10.7%; under `CNC(=O)OCC[N+](C)(C)C`, -4.98%.
`O=[N+]([O-])c1cc(O)c(O)c([N+](=O)[O-])c1`: the “activity change, negative = inhibition” value is 9.14%.
Still for that read-out and setting: under `O=S1(=O)N(CCN2CC=C(c3c[nH]c4cc(F)ccc34)CC2)c2cccc3c2N1CCC3` stands -18.7%.
On the same count and under the same terms, in the case of `Cc1sc2ccccc2c1CC1=NCCN1` it was -29.1%; in that of `C[N+](C)(C)CCOC(=O)CBr`, 14.6%; in that of `NC(=O)CI`, -22.5%.
Take `CCCN(CCC)[C@H]1CCc2c(F)ccc(O)c2C1`: the outcome was inactive.
